For 4 compounds, z-score and composite z-score results are on record in PubChem BioAssay.

A short description of assay [1]: optical density shifts of acrAB sulA E. coli – strain DRC41, OD650, 48 h, E. coli filamentation inducer project, primary screen (AID 1152).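 Note: E. coli MC1000 strain DRC41 lacking acrAB efflux pump and sulA.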 Conditions: higher = more signal, called active from +8 up or from −8 down.
The nature of assay [2]: probe aLefty1 binding on compound microarray – biochemical, small-molecule microarray, 635/667 nm fluorescence, primary screen (AID 1153).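 Note: score merges spot fluorescence with signal-to-noise ratio from the scanned slide images.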 The settings on record: higher = more signal.
Assay [3] can be described thus: plasmodial surface anion channel blockers, osmotic lysis – cell-based, P. falciparum Indochina, OD700, 1 h, primary screen (AID 1154). The settings on record: P. falciparum Indochina infected RBC osmotic lysis, higher = more signal, called active from +8 up or from −8 down.
Assay [4] is described as follows: plasmodial surface anion channel blockers, osmotic lysis – cell-based, P. falciparum Indochina, OD700, 2 h, primary screen (AID 1155).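 Note: lysis reports solute entry through the parasite surface anion channel PSAC.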 Conditions: P. falciparum Indochina infected erythrocytes, higher = more signal, called active from +8 up or from −8 down.
Assay [5] can be described thus: changes in parasitized red cell lysis, either direction – P. falciparum Indochina, OD700, 3 h, PSAC antagonist project, primary screen (AID 1156). The settings on record: P. falciparum-infected erythrocytes, osmotic lysis, higher = more signal, called active from +8 up or from −8 down.
The nature of assay [6]: plasmodial surface anion channel blockers, osmotic lysis – cell-based, P. falciparum Indochina, OD700, 18 h, primary screen (AID 1157). The settings on record: P. falciparum Indochina infected erythrocytes, osmotic lysis OD700, 18 h; higher = more signal, called active from +8 up or from −8 down.
A short description of assay [7]: S6 kinase pathway phospho-S6 level changes – cell-based, A549, cytoblot, luminescence, serum-stimulated, primary screen (AID 1158).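 Note: serum-stimulated A549 lung adenocarcinoma cells; signal is phosphorylated S6 detected by cytoblot immunostaining with HRP secondary.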 The settings on record: 5 h, higher = more signal.
For assay [8], the target named is NADPH oxidase 2 (Homo sapiens) (UniProt P04839). Briefly: compounds shifting NOX2 Amplex Red fluorescence – cell-based, HEK293-NOX2, PMA-stimulated, NOX inhibitor project, primary screen (AID 1159). Note: test concentration not given here. The settings on record: 45 min, higher = more signal, called active from +8 up or from −8 down.
Assay [9] has as its target NADPH oxidase 4 (Homo sapiens) (UniProt Q9NPH5). Briefly: compounds shifting NOX4 Amplex Red fluorescence – cell-based, HEK293-NOX4, tetracycline-induced, NOX inhibitor project, primary screen (AID 1160). Conditions: HEK293-NOX4, Amplex Red H2O2 fluorescence, 45 min; higher = more signal, called active from +8 up or from −8 down.
For assay [10], the target named is NADPH oxidase 5 (Homo sapiens) (UniProt Q96PH1). Briefly: compounds shifting NOX5 Amplex Red fluorescence – cell-based, HEK293-NOX5, NOX inhibitor project, primary screen (AID 1161). The settings on record: HEK293-NOX5, ionomycin, 45 min, higher = more signal.
The nature of assay [11]: compound effects on lung adenocarcinoma cell viability – A549, calcein-AM fluorescence, 48 h, basal, profiling panel (AID 1162). Note: test concentration not given here. Conditions: higher = more signal.
Assay [12] is described as follows: compound effects on differentiated 3T3-L1 adipocyte viability – cell-based, 3T3-L1 adipocytes, calcein-AM fluorescence, 48 h, basal, profiling panel (AID 1163). Note: test concentration not given here. The settings on record: 3T3-L1 adipocytes viability, higher = more signal.
Assay [13] is described as follows: compound effects on hepatocellular carcinoma cell viability – HepG2, calcein-AM fluorescence, 48 h, basal, profiling panel (AID 1164). Note: test concentration not given here. Conditions: higher = more signal.
Assay [14] is described as follows: compound effects on multiple myeloma cell viability – MM1S, calcein-AM fluorescence, 48 h, basal, profiling panel (AID 1165). Note: test concentration not given here. Conditions: higher = more signal.
Assay [15] can be described thus: calcein-AM signal in unstimulated myeloma cells – cell-based, calcein-AM fluorescence, 48 h, PK04 Diversity Set, profiling panel (AID 1166).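 Note: cells grown under basal conditions without added stimulus; test concentration not given here.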 Conditions: RPMI8226 myeloma viability, higher = more signal.
Assay [16] in a line: JC-1 mitochondrial signal, unstimulated HepG2 cells – cell-based, JC-1 fluorescence, 24 h, 100 nL compound, profiling panel (AID 1167). Note: test concentration not given here. Conditions: HepG2 mitochondrial potential, higher = more signal.
Assay [17] is described as follows: JC-1 mitochondrial signal, unstimulated adipocytes – cell-based, JC-1 fluorescence, 3T3-L1 adipocytes, 24 h, 100 nL compound, profiling panel (AID 1168). Note: test concentration not given here. Conditions: JC-1 mitochondrial fluorescence, higher = more signal, called active from +8 up or from −8 down.
Assay [18] is described as follows: JC-1 mitochondrial signal, unstimulated myeloma cells – cell-based, JC-1 fluorescence, RPMI8226, 24 h, 100 nL compound, profiling panel (AID 1169). Note: test concentration not given here. Conditions: JC-1 mitochondrial potential fluorescence, higher = more signal.
The nature of assay [19]: JC-1 mitochondrial signal, unstimulated MM1S myeloma – cell-based, JC-1 fluorescence, 24 h, 100 nL compound, profiling panel (AID 1170). Note: test concentration not given here. Conditions: MM1S mitochondrial potential, higher = more signal.
Assay [20] is described as follows: resazurin metabolic signal in A549 cells – cell-based, resazurin fluorescence, 24 h, PK04 Diversity Set, profiling panel (AID 1171). Note: test concentration not given here. Conditions: A549 viability, higher = more signal, called active from +8 up or from −8 down.

Calls of active or inactive are those of the source.

Chain of NADPH oxidase 5 (Homo sapiens) (Q96PH1 whole entry, looked up): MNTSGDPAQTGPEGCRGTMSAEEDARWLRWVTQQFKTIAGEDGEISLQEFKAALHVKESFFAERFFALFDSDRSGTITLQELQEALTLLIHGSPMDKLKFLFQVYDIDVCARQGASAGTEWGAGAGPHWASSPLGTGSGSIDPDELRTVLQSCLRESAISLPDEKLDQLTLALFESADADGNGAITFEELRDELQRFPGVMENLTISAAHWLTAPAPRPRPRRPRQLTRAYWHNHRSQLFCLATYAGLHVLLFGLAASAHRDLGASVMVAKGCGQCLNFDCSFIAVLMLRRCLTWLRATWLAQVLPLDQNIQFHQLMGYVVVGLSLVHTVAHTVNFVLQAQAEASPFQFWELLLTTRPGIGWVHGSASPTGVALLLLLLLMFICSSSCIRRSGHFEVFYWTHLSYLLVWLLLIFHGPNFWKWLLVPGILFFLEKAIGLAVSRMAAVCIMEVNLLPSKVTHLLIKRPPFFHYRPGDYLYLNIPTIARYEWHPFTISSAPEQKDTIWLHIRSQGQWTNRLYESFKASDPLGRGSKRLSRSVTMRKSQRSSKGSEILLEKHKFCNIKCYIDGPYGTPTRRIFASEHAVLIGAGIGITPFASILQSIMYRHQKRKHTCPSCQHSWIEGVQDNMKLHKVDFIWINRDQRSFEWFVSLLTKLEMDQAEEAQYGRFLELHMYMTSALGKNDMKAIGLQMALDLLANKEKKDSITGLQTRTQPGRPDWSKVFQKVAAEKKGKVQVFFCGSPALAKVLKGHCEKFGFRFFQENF
Chain of NADPH oxidase 2 (Homo sapiens) (P04839 whole entry, looked up): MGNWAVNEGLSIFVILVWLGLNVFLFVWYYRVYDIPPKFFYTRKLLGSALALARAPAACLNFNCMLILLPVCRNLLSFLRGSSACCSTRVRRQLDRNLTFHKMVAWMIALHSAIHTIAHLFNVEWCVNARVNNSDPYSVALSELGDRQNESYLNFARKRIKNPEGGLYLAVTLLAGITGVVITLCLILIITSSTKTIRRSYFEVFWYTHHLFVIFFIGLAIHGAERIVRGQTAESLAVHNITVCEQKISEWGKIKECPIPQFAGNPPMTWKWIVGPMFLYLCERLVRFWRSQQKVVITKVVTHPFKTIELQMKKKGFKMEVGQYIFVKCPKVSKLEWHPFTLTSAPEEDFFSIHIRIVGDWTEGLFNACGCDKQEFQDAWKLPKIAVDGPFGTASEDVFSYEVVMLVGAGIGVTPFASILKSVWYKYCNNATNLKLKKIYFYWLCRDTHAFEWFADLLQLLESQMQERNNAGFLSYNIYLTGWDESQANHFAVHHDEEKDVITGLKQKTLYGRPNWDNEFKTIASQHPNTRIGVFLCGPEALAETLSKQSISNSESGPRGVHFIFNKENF
Chain of NADPH oxidase 4 (Homo sapiens) (Q9NPH5 whole entry, looked up): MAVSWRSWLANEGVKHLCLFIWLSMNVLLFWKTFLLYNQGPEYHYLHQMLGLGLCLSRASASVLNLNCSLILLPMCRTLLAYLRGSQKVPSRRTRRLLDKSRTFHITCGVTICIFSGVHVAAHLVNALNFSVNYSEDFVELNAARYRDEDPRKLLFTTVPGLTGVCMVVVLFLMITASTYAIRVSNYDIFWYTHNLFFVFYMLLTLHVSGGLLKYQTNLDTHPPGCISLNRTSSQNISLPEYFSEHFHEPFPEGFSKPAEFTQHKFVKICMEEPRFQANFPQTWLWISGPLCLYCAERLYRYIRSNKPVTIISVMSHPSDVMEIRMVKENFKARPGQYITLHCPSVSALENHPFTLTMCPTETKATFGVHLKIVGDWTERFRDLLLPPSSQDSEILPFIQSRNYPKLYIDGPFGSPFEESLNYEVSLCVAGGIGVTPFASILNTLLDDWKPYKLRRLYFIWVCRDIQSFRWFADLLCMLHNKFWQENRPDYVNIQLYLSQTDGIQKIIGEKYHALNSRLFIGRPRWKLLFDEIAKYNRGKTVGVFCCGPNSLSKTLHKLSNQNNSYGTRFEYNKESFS

Regarding `O=C(NN=C1C[C@@H](O)[C@@H](O)[C@@H]2[C@@H]3C(=O)N(c4cccc(Oc5ccccc5)c4)C(=O)[C@@H]3CC[C@@H]12)OCc1ccccc1`, the z-score was -0.385 (inactive) in assay [1]; 2.57 (inactive) in [3]; 0.237 (inactive) in assay [4]; 1.09 (inactive) in assay [5]; 0.0572 (inactive) in assay [6]; -0.818 in assay [7]. For the same compound, the z-score in assay [8] is 1.05 (inactive); in [9], -2.06 (inactive); in assay [10] it was 0.134; in [11], 0.359; in assay [12], 0.51; in assay [13], -0.492. The z-score is -0.0408 in [14]; -0.238 in assay [15]; -0.659 in assay [16]; -0.0191 (inactive) in assay [17]; 0.682 in assay [18]; 0.615 in [19]. Further, the z-score in [20] was 0.413 (inactive). This compound showed a composite z-score in [2] of 0.101.

On to `COCCCNC(=O)[C@@]1(C)c2ccccc2C(=O)N(Cc2ccc(OC(F)(F)F)cc2)[C@H]1c1ccc(CO)cc1`, for which the z-score was 0.906 (inactive) in [1]; 2.23 (inactive) in assay [3]; 0.123 (inactive) in assay [4]; 1.06 (inactive) in assay [5]; -0.0648 (inactive) in assay [6]; -0.459 in [7]. Further, the z-score in assay [8] was -0.599 (inactive); in [9], 1.18 (inactive); in assay [10], 0.247; in assay [11] it was 0.144; in assay [12] it was -0.471; in assay [13], 1.22. In addition, the z-score in [14] was -0.0013; in assay [15] it was 0.125; in assay [16], 2.4; in [17] it was 0.582 (inactive); in assay [18] it was -0.68; in [19] it was -1.06. Also, the z-score in assay [20] is -0.903 (inactive). Moreover, the composite z-score in assay [2] was -0.191.

For `CCCNC(=O)OC[C@H]1O[C@H](CCON=CC[C@@H]2C=C[C@H](OC(C)=O)[C@@H](COC(C)=O)O2)C=C[C@@H]1Oc1ccc(OC)cc1`, the z-score in [1] was -0.413 (inactive); in assay [3], 1.6 (inactive); in assay [4], 0.405 (inactive); in [5], 0.126 (inactive); in [6], 0.392 (inactive); in assay [7], -0.397. Further, the z-score in assay [8] is -1.02 (inactive); in assay [9], 0.143 (inactive); in assay [10], -1.07; in assay [11] it was 0.51; in [12], -0.217; in assay [13], -0.24. The z-score in assay [14] was -0.516; in [15] it was -1.28; in assay [16], -1.14; in assay [17], -1.12 (inactive); in [18], -0.057; in assay [19], 0.306. The z-score in assay [20] is 0.248 (inactive). Also, the composite z-score in assay [2] was -0.145.

`CS(=O)(=O)CCOC(=O)C1=CC(CCCO)=CC(c2cccs2)N(Cc2cccc(OC(F)(F)F)c2)C=C1C(=O)OCCS(C)(=O)=O` (stereo not given): the z-score was -0.697 (inactive) in [1]; 6.83 (inactive) in [3]; 1.56 (inactive) in assay [4]; 0.813 (inactive) in assay [5]; 0.969 (inactive) in [6]; -0.0175 in [7]. Also, the z-score is -0.895 (inactive) in assay [8]; -1.15 (inactive) in assay [9]; -2.09 in assay [10]; 0.0985 in assay [11]; 0.783 in [12]; 0.464 in [13]. Besides, the z-score is -3.28 in [14]; -3.74 in assay [15]; 0.423 in assay [16]; -0.268 (inactive) in [17]; -0.662 in [18]; -1 in [19]. Besides, in [20], the z-score is -0.284 (inactive). Also, the composite z-score in assay [2] came to 0.217.
